Data taken from paper PMC5700166.
Where a chain is given by its changes, count along the chain named.

Experiments:
Experiment in all cases: protein-binding microarray (PBM); PBM: ~300 nM protein, 6 mM HEPES pH 7.8, 80 mM KCl, 0.5 mM EDTA, 0.5 mM EGTA, 6% glycerol, 35 ng/ul poly-dIdC, 1% milk, 1 h, room temperature; Ap Aiptasia and Nv Nematostella (sea anemones) / Co Capsaspora / Aq Amphimedon (sponge) / Dm Drosophila / Hu human; RHD is the Rel homology domain; high values mean tight binding
Details in all cases: dsDNA, one strand shown
[1] = molecular target: T1, GST-Ap-NF-kB RHD (Exaiptasia pallida (Aiptasia), UniProt A0A913YAJ5 2-422)
T1 sequence: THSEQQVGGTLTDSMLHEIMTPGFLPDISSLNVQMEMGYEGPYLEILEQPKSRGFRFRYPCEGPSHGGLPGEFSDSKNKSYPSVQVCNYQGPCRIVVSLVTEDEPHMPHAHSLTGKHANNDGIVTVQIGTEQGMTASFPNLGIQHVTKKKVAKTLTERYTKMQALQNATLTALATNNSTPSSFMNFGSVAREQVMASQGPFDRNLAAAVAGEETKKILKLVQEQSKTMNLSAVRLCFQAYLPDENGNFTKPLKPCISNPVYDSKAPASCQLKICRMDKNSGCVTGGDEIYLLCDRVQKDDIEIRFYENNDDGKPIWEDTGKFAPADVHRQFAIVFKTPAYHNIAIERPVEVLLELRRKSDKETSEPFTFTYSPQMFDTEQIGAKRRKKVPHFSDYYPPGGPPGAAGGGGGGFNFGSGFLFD

[2] = molecular target: T2, GST-Nv-NF-kB (Cys allele) (Nematostella vectensis, UniProt E5G601 2-411)
T2 sequence: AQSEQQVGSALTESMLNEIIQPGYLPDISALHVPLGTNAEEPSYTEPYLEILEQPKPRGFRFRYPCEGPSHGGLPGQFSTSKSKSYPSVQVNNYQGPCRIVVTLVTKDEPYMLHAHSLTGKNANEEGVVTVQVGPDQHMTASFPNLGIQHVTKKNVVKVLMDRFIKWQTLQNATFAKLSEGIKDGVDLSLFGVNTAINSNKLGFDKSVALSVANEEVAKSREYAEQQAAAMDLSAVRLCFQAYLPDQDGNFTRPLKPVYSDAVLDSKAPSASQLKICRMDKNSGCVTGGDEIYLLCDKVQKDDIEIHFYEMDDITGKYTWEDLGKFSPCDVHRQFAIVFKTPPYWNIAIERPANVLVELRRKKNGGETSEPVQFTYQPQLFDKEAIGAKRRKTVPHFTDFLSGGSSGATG

[3] = molecular target: T3, GST-Nv-NF-kB (Ser allele) (Nematostella vectensis, UniProt A7UNT2 2-411)
T3 sequence: T2 sequence with Q21R, C66S, S207N, E215Q, V217A, E225K, A268E, D399E

[4] = molecular target: T4, GST-Co-NF-kB (Capsaspora owczarzaki, UniProt F1ARL5 200-546)
T4 sequence: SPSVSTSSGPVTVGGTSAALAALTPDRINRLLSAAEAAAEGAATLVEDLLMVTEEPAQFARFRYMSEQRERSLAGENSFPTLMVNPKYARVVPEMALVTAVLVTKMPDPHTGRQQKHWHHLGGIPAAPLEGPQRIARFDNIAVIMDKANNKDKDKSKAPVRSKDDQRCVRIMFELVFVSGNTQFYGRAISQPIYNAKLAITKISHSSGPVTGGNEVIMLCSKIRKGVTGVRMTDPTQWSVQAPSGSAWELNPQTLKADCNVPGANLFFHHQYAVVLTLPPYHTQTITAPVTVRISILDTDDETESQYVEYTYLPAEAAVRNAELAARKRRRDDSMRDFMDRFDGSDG

[5] = molecular target: T5, GST-Dm-Relish (Drosophila melanogaster, UniProt Q94527 99-473)
T5 sequence: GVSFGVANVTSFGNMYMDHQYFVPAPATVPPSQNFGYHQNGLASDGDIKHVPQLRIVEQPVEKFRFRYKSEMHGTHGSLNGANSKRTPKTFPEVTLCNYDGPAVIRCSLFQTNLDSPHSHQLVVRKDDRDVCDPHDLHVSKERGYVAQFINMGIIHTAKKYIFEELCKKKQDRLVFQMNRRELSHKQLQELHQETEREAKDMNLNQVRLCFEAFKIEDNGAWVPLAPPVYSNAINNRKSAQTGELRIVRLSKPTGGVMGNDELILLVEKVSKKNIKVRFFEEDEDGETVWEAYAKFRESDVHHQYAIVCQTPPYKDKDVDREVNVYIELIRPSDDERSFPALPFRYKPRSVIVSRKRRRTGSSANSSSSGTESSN

[6] = molecular target: T6, GST-Aq-NF-kB (Amphimedon queenslandica, UniProt A9Y5G7 2-389)
T6 sequence: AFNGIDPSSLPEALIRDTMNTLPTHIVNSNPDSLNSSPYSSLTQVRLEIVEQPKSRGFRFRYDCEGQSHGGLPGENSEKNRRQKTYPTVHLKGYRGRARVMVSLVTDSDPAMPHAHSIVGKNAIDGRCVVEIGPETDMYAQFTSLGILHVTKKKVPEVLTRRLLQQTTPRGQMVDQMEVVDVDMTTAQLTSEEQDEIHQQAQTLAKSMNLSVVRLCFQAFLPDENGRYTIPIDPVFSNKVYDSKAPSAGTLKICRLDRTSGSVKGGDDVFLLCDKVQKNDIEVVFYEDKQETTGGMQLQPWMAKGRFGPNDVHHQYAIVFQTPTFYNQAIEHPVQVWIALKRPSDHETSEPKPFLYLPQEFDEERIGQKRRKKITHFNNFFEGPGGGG

[7] = molecular target: GST-Hu-p50 (Homo sapiens, UniProt P19838 7-356)
GST-Hu-p50, sequence (P19838 7-356): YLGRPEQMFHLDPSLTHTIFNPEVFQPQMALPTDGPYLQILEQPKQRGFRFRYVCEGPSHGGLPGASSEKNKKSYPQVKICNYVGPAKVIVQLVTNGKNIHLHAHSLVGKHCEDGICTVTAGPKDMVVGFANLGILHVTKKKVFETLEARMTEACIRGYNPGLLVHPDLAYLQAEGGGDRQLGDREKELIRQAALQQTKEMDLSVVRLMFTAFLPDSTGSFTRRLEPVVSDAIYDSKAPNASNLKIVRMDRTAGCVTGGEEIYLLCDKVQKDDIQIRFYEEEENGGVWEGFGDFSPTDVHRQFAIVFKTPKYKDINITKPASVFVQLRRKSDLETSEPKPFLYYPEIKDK

Row | Sequence | binding signal [1] | binding signal [2] | binding signal [3] | binding signal [4] | binding signal [5] | binding signal [6] | binding signal [7]
1 | CCGATTAACATCAGGGAAAGTTATGATGTTAATCGGGTCTTGATTCGCTTGACGCTGCTG | 3.92 z-score | 6.93 z-score | 6.19 z-score | 4.08 z-score | 2.29 z-score | 6.81 z-score | 4.76 z-score
2 | CCGATTAACATCAAAACATCCCCTGATGTTAATCGGGTCTTGATTCGCTTGACGCTGCTG | 6.41 z-score | 8.11 z-score | 8.22 z-score | 4.63 z-score | 8.65 z-score | 7.07 z-score | 5.91 z-score
3 | CCGATTAACATCAGGGGGGGCTATGATGTTAATCGGGTCTTGATTCGCTTGACGCTGCTG | 4.3 z-score | 3.34 z-score | 3.58 z-score | 5.06 z-score | 4.12 z-score | 4.07 z-score | 4.09 z-score
4 | CCGATTAACATCAGGGACGTCCCTGATGTTAATCGGGTCTTGATTCGCTTGACGCTGCTG | 7.37 z-score | 7.13 z-score | 4.26 z-score | 1.08 z-score | 6.25 z-score | 8.52 z-score | 4.54 z-score
5 | CCGATTAACATCAGTATTTCCCATGATGTTAATCGGGTCTTGATTCGCTTGACGCTGCTG | 3.01 z-score | 3.64 z-score | 3.53 z-score | 3.66 z-score | 5.01 z-score | 3.73 z-score | 2.64 z-score
6 | CCGATTAACATCATGGGGAAAAATGATGTTAATCGGGTCTTGATTCGCTTGACGCTGCTG | 5.03 z-score | 6.62 z-score | 8.82 z-score | 9.78 z-score | 2.39 z-score | 4.9 z-score | 5.43 z-score
7 | CCGATTAACATCAGAAGTTCCCCTGATGTTAATCGGGTCTTGATTCGCTTGACGCTGCTG | 7.97 z-score | 8.26 z-score | 8.1 z-score | 7.36 z-score | 8 z-score | 7.04 z-score | 5.84 z-score
8 | CCGATTAACATCACGTAATTCCCTGATGTTAATCGGGTCTTGATTCGCTTGACGCTGCTG | 3.45 z-score | 4.96 z-score | 5.01 z-score | 4.02 z-score | 6.81 z-score | 4.89 z-score | 3.49 z-score
9 | CCGATTAACATCAGAAAATCCCCTGATGTTAATCGGGTCTTGATTCGCTTGACGCTGCTG | 10.4 z-score | 12 z-score | 13.8 z-score | 4.89 z-score | 9.8 z-score | 8.95 z-score | 8.46 z-score
10 | CCGATTAACATCAAAATTTCCCTTGATGTTAATCGGGTCTTGATTCGCTTGACGCTGCTG | 5.11 z-score | 8.26 z-score | 7.99 z-score | 5.01 z-score | 4.81 z-score | 7.6 z-score | 5.41 z-score
11 | CCGATTAACATCAGGGACTTTTATGATGTTAATCGGGTCTTGATTCGCTTGACGCTGCTG | 7.76 z-score | 9.97 z-score | 9.79 z-score | 1.97 z-score | 8.37 z-score | 7.89 z-score | 6.59 z-score
12 | CCGATTAACATCAAAGCTTTCCCTGATGTTAATCGGGTCTTGATTCGCTTGACGCTGCTG | 2.54 z-score | 4.28 z-score | 4.2 z-score | 3.59 z-score | 1.47 z-score | 4.07 z-score | 3.46 z-score
13 | CCGATTAACATCAGCATTCCCCCTGATGTTAATCGGGTCTTGATTCGCTTGACGCTGCTG | 7.2 z-score | 7.59 z-score | 7.61 z-score | 6.59 z-score | 4.53 z-score | 5.57 z-score | 6.18 z-score
14 | CCGATTAACATCAAAAACTCCCTTGATGTTAATCGGGTCTTGATTCGCTTGACGCTGCTG | 5.39 z-score | 7.94 z-score | 7 z-score | 1.96 z-score | 6.3 z-score | 7.5 z-score | 5.92 z-score
15 | CCGATTAACATCAGAAATATCCCTGATGTTAATCGGGTCTTGATTCGCTTGACGCTGCTG | 2.4 z-score | 2.67 z-score | 2.09 z-score | 1.62 z-score | 3.52 z-score | 4.26 z-score | 3.17 z-score
16 | CCGATTAACATCAGGGGGAGAAATGATGTTAATCGGGTCTTGATTCGCTTGACGCTGCTG | 7.1 z-score | 6.13 z-score | 7.48 z-score | 10.7 z-score | 3.41 z-score | 4.8 z-score | 6.45 z-score
17 | CCGATTAACATCAAAATACCCCGTGATGTTAATCGGGTCTTGATTCGCTTGACGCTGCTG | 6.29 z-score | 5.39 z-score | 5.69 z-score | 5.77 z-score | 5.44 z-score | 5.69 z-score | 5.49 z-score
18 | CCGATTAACATCAGGGGGGTTTATGATGTTAATCGGGTCTTGATTCGCTTGACGCTGCTG | 7.17 z-score | 5.54 z-score | 6.69 z-score | 4.39 z-score | 8.97 z-score | 6.15 z-score | 6.31 z-score
19 | CCGATTAACATCAAGTTTTTCCCTGATGTTAATCGGGTCTTGATTCGCTTGACGCTGCTG | 4.35 z-score | 5.43 z-score | 7.41 z-score | 5.3 z-score | 5.12 z-score | 5.1 z-score | 4.44 z-score
20 | CCGATTAACATCAGGGGAAATACTGATGTTAATCGGGTCTTGATTCGCTTGACGCTGCTG | 7.87 z-score | 8.59 z-score | 11 z-score | 8.2 z-score | 9.53 z-score | 7.18 z-score | 6.88 z-score
21 | CCGATTAACATCAAAGTCCCCCCTGATGTTAATCGGGTCTTGATTCGCTTGACGCTGCTG | 7.56 z-score | 6.37 z-score | 5.95 z-score | 9.05 z-score | 7.85 z-score | 6.3 z-score | 5.64 z-score
22 | CCGATTAACATCAGGACTTTCCCTGATGTTAATCGGGTCTTGATTCGCTTGACGCTGCTG | 6.5 z-score | 10.2 z-score | 6.68 z-score | 1.87 z-score | 7.98 z-score | 10.5 z-score | 5.32 z-score
23 | CCGATTAACATCAAATCCCCCCGTGATGTTAATCGGGTCTTGATTCGCTTGACGCTGCTG | 8.26 z-score | 7.22 z-score | 6.8 z-score | 7.74 z-score | 8.05 z-score | 6.07 z-score | 6.44 z-score
